# Measured values from PubChem BioAssay AID449728 (The Scripps Research Institute Molecular Screening Center, 2010).
# The whole screen tested about 330,000 compounds, of which about 900 (0.27%) were called active.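 Rule for the calls: active = inhibition above the campaign's mean inhibition across all tested compounds plus 3 SD (cut at about 9.9% in these data); inactive = the rest.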 The sample as a whole holds a higher share of actives than the screen did.
# Experiment: bacterial viability reduction in E. coli – absorbance, OD600, counter-screen for AddAB inhibitor project, primary screen (AID 449728)
# Details: E. coli V3065 growth, 18 h, at 11.9 µM, active compounds read high
row,Structure (SMILES),inhibition
1,O=c1[nH]c(=O)n(-c2ccc(F)cc2)c(O)c1C=NCCN1CCCCC1,-0.49% (inactive)
2,O=[N+]([O-])c1cnc2ccc3ccccc3c2c1,53.1% (active)
3,COCCNC(=O)CN1C2CCC1CC(O)(c1cccnc1)C2 (stereo not given),-3.36% (inactive)
4,Cc1ccc(-n2c(-c3ccc([N+](=O)[O-])cc3)nc3ccccc3c2=O)cc1,-0.79% (inactive)
5,C/C(=N/O)c1ccc2ccc3ccccc3c2c1,1.2% (inactive)
